Source: PubChem BioAssay (NCI)
Compounds without any hit were thinned out: in the full panel of roughly 83,000, 20% have a hit.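 Each cell line was grown in a 96-well plate and treated with one concentration of compound for 48 hours. Values below 10 were considered active.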 Active and inactive are the calls of the source.

System: MDA-MB-468 breast
Experiment: NCI-60 one-dose screen, 48 h (100 = growth as untreated, 0 = no growth, -100 = all killed)
Conditions: 10 µM unless noted

Structure (SMILES) | growth
O=C(c1ccc(OCCN2CCCCC2)cc1)c1c(-c2ccc(O)cc2)sc2cc(O)ccc12 | 57.7% (inactive)
CC(=O)/C(=C/c1ccc(-c2ccccc2)cc1)C(=O)c1ccccc1 | 92.2% (inactive)
CCCCSC1=C(Cl)CN(c2ccccc2)C1=O | 84.6% (inactive)
O=C1COc2ccccc2C(=O)N1CCCCN1CCCCC1 | 76.3% (inactive)
COc1cc(OC)c(NC(=O)c2cc3ccccc3cc2O)cc1Cl | 75.7% (inactive)
c1ccc(CNc2ccc3nc(CCC4CCCCC4)[nH]c3c2)cc1 | 43% (inactive)
O=c1[nH]c(-c2ccccc2)nc2sc3cc(O)ccc3c12 | 93.7% (inactive)
O=C(NCc1ccco1)Nc1c(Cl)cc(Cl)cc1Cl | 87.8% (inactive)
Cc1ccc(C2Oc3ccccc3C3CC(c4cccs4)=NN32)cc1 (stereo not given) | 109% (inactive)
CN(C)c1ccc(NC(=O)c2ccc(/C=C/C(=O)c3ncc[nH]3)cc2)cc1 | 45.6% (inactive)
Cc1ccc(-c2csc(NC(=O)CSc3nc(N)cc(N)n3)n2)cc1 | 11.6% (inactive)
[2H]C1([2H])[C@H](C)O[C@H](C)C([2H])([2H])N1c1ccc(NC(=O)c2cccc(-c3ccc(OC(F)(F)F)cc3)c2C)cn1 | 41.9% (inactive)
O=C(Nc1ccc(N2CCNCC2)cc1)c1[nH]ncc1Nc1ncnc2sc3c(c12)CCC3 | -83.5% (active)
C[C@H](Nc1ncnc2ccc(-c3cnc(Cl)c(NS(C)(=O)=O)c3)cc12)c1ccccc1 | -62.4% (active)
Cc1ccc(S(=O)(=O)c2c(COC(=O)c3cccc(C)c3)c(-c3ccccc3)nn2C)cc1 | -83.9% (active)
Cc1cn(C(C=O)OC(C=O)CO)c(=O)[nH]c1=O (stereo not given) | 113% (inactive)
C=C1C(=O)O[C@H]2[C@H]1CC/C(COC(=O)c1ccc3ccccc3c1)=C\CC[C@@]1(C)O[C@@H]21 | -57.9% (active)
CCOC(=O)CC(=O)CSC1=NC2C(NN1)N(C)C(=O)N2C (stereo not given) | 12.2% (inactive)
Cn1/c(=N/NC(N)=S)ccc2ccccc21 | 24.9% (inactive)
COC1(CC[C@@H](C)COC2OC(CO)C(O)C(O)C2O)O[C@H]2C[C@H]3[C@@H]4CC=C5C[C@@H](OC6OC(CO)C(OC7OC(C)C(O)C(O)C7O)C(O)C6OC6OC(C)C(O)C(O)C6O)CC[C@]5(C)[C@H]4CC[C@]3(C)[C@H]2[C@@H]1C (stereo not given in full) | -24% (active)

Structure (SMILES) | growth
CCn1cc(C(=O)N/N=C/c2cccs2)c(=O)c2cc(F)c(N3CCNC(C)C3)c(F)c21 (stereo not given) | 55.1% (inactive)
COc1cc(-c2nccc3[nH]c(-c4ccc5cc[nH]c5c4)nc23)cc(OC)c1OC | -36.7% (active)
CN1CCN(Cc2ccc(C(=O)Nc3cncc(C#Cc4cnc5cccnn45)c3)cc2C(F)(F)F)CC1 | 61.1% (inactive)
COc1ccc(C2c3[nH]c4ccc(Cl)cc4c3CCN2c2oc(CO)nc2C#N)cc1 (stereo not given) | 25.2% (inactive)
CCCCCCCCCCCCCCCCCCOP(=O)(O)O | 108% (inactive)
COc1ccc(/C=C/C(=O)c2cc3c(N)c(C(=O)Nc4ccccc4Cl)sc3nc2C)cc1 | 5.35% (active)
CC1(C)OC(=O)C(=Cc2ccccc2Br)C(=O)O1 | 98.2% (inactive)
COc1cccc(-c2nc3sccn3c2-c2cccc(S(C)(=O)=O)c2)c1 | 89.1% (inactive)
CCCCCCNc1cc(C)nc2ccc(OC)cc12 | -10.9% (active)
Cc1ccc(Cl)cc1NC(=O)CCl | 73.5% (inactive)
C=C(C)[C@@H]1CC[C@]2(C(N)=O)CC[C@]3(C)[C@H](CC[C@@H]4[C@@]5(C)C/C(=C/c6cccnc6)[C@H](O)C(C)(C)[C@@H]5CC[C@]43C)[C@@H]12 | 23.6% [100 µM] (inactive)
O=c1cc(C(F)(F)F)[nH]c(=S)[nH]1 | 110% (inactive)
CCCCCCCCN(CCCCCCCC)CC(O)c1ccc(Cl)c(C)c1Cl (stereo not given) | 105% (inactive)
c1ccc2c(c1)Nc1ccncc1S2 | 107% (inactive)
N#CC1=C(N)OC2=C(C(=O)CCC2)C1c1ccco1 (stereo not given) | 115% (inactive)
Cc1nc2cc(Nc3nc(N4CCOCC4)nc(N4CCN(C)CC4)n3)ccc2n1Cc1ccccc1 | 111% (inactive)
COCc1nc2ccccc2[nH]1 | 102% (inactive)
COC(=O)[C@@H](Cc1c[nH]c2ccccc12)NC(=O)CCCCOc1cc(O)c2c(=O)cc(-c3ccccc3)oc2c1 | 71.3% (inactive)
COc1ccc2nc(-c3ccc(Cl)cc3)cc(C(=O)N3N=C(c4ccc(N)cc4)CC3c3ccccc3)c2c1 (stereo not given) | 30.9% (inactive)
Cc1cnc(Nc2ccc(N3CCN(C)CC3)cc2)nc1Nc1ccc(Cl)c(NS(=O)(=O)C(C)(C)C)c1 | 14.9% (inactive)
